Results as given in the supplement of paper PMC6522484.
± gives the standard deviation of the averaged measurements.

Key:
[1] = system: DLD1; assay: cell viability (CellTiter-Glo) relative to plate median (fraction of plate median); higher = more viable cells; conditions: 5 µM; treatment time 24 h; reporter: 7TFP
How it was run: (§1)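 Per-well firefly luciferase or CellTiterGlo luminescence, normalised to the plate median, is what is reported. It was measured in colorectal cancer cells with stable lentiviral TCF/Wnt firefly luciferase reporters after a 24 h treatment with library compounds at a final 5 µM. The mean of two independent replicates is given.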

[2] = system: HCT116; assay: as above; conditions: 5 µM; treatment time 24 h; reporter: TCF4/Wnt
How it was run: as §1

[3] = system: SW480; assay: as above; conditions: 5 µM; treatment time 24 h; reporter: 7TFP
How it was run: as §1

[4] = system: DLD1; assay: TCF/Wnt firefly luciferase reporter signal relative to plate median (fraction of plate median); higher = higher Wnt reporter signal; conditions: 5 µM; treatment time 24 h; reporter: 7TFP
How it was run: as §1

[5] = system: SW480; assay: as above; conditions: 5 µM; treatment time 24 h; reporter: 7TFP
How it was run: as §1

C=C1C[C@H]2[C@@H]3C=C(C)C4=CC(=O)CC[C@]4(C)[C@H]3CC[C@]2(C)[C@@]1(OC(C)=O)C(C)=O
cell viability [1]: 0.99 ± 0.042
cell viability [2]: 1 ± 0.11
cell viability [3]: 1.01
TCF/Wnt firefly luciferase reporter signal [4]: 0.986 ± 0.076
TCF/Wnt firefly luciferase reporter signal [5]: 0.902 ± 0.094

C[C@@H]1CC[C@@]23CCC4(C)[C@@](C=CC5[C@@]6(C)CC[C@H](O)C(C)(C)C6CC[C@]54C)(OC2=O)C3[C@H]1C (stereo not given in full)
cell viability [1]: 1.025 ± 0.0071
cell viability [2]: 1.04 ± 0.028
cell viability [3]: 0.993 ± 0.0042
TCF/Wnt firefly luciferase reporter signal [4]: 1.06 ± 0.18
TCF/Wnt firefly luciferase reporter signal [5]: 0.994 ± 0.023

COc1ccc(-c2cc(=O)c3c(OC)c(OC)c(OC)c(OC)c3o2)cc1
cell viability [1]: 1 ± 0.064
cell viability [2]: 0.932 ± 0.059
cell viability [3]: 1.05 ± 0.05
TCF/Wnt firefly luciferase reporter signal [4]: 1.13 ± 0.042
TCF/Wnt firefly luciferase reporter signal [5]: 0.961 ± 0.0028

COC(=O)c1c(C)c2c(c(C)c1O)OC(=O)c1c(C)c(Cl)c(O)c(Cl)c1O2
cell viability [1]: 0.994 ± 0.037
cell viability [2]: 0.865 ± 0.016
cell viability [3]: 0.9555 ± 0.0078
TCF/Wnt firefly luciferase reporter signal [4]: 0.895 ± 0.083
TCF/Wnt firefly luciferase reporter signal [5]: 0.933 ± 0.057

C1N2CN3CN1CN(C2)C3
cell viability [1]: 1.04 ± 0.085
cell viability [2]: 1.08 ± 0.12
cell viability [3]: 0.978 ± 0.028
TCF/Wnt firefly luciferase reporter signal [4]: 0.985 ± 0.05
TCF/Wnt firefly luciferase reporter signal [5]: 1.02 ± 0.028

COC(=O)C1=CO[C@@H](O[C@@H]2O[C@H](CO)[C@@H](O)[C@H](O)[C@H]2O)[C@@H]2[C@@H](C)CC(=O)[C@]12O
cell viability [1]: 0.871 ± 0.067
cell viability [2]: 0.88 ± 0.17
cell viability [3]: 0.988 ± 0.06
TCF/Wnt firefly luciferase reporter signal [4]: 1.04 ± 0.19
TCF/Wnt firefly luciferase reporter signal [5]: 1.08 ± 0.035

COc1ccc(-c2oc3cc(OC)c(OC)c(OC)c3c(=O)c2OC)cc1OC
cell viability [1]: 0.952 ± 0.028
cell viability [2]: 1.1 ± 0.014
cell viability [3]: 1.06 ± 0.092
TCF/Wnt firefly luciferase reporter signal [4]: 0.986 ± 0.049
TCF/Wnt firefly luciferase reporter signal [5]: 1.06 ± 0.17

COc1ccc(-c2cc(=O)c3c(OC)c(OC)c(OC)cc3o2)cc1OC
cell viability [1]: 1.01 ± 0.022
cell viability [2]: 1.055 ± 0.0071
cell viability [3]: 1.015 ± 0.0071
TCF/Wnt firefly luciferase reporter signal [4]: 1.07 ± 0.13
TCF/Wnt firefly luciferase reporter signal [5]: 1.15 ± 0.16

CC(C)Cn1c(=O)n(C)c(=O)c2nc[nH]c21
cell viability [1]: 0.956 ± 0.048
cell viability [2]: 1.04 ± 0.05
cell viability [3]: 0.9585 ± 0.0092
TCF/Wnt firefly luciferase reporter signal [4]: 0.972 ± 0.054
TCF/Wnt firefly luciferase reporter signal [5]: 0.987 ± 0.018

CCCNC(=O)NS(=O)(=O)c1ccc(Cl)cc1
cell viability [1]: 1.03 ± 0.11
cell viability [2]: 0.991 ± 0.042
cell viability [3]: 1.07 ± 0.2
TCF/Wnt firefly luciferase reporter signal [4]: 0.968 ± 0.013
TCF/Wnt firefly luciferase reporter signal [5]: 0.945 ± 0.016

COC(=O)[C@@H]1OC(=O)[C@H]2O[C@@]23[C@@]1(C)CCC1[C@@]2(C)CCC(=O)C(C)(C)C2C[C@@H](OC(C)=O)[C@]13C (stereo not given in full)
cell viability [1]: 0.995 ± 0.078
cell viability [2]: 1.1 ± 0.085
cell viability [3]: 1.01 ± 0.034
TCF/Wnt firefly luciferase reporter signal [4]: 0.994 ± 0.037
TCF/Wnt firefly luciferase reporter signal [5]: 0.967 ± 0.038

C=CCCCCCCCCC(=O)[O-].C=CCCCCCCCCC(=O)[O-].[Zn+2]
cell viability [1]: 0.996 ± 0.049
cell viability [2]: 0.903 ± 0.011
cell viability [3]: 0.964 ± 0.023
TCF/Wnt firefly luciferase reporter signal [4]: 0.94 ± 0.24
TCF/Wnt firefly luciferase reporter signal [5]: 0.968 ± 0.041

COc1ccc(-c2coc3c(O)c(OC)ccc3c2=O)cc1
cell viability [1]: 0.969 ± 0.073
cell viability [2]: 0.984 ± 0.08
cell viability [3]: 0.99 ± 0.014
TCF/Wnt firefly luciferase reporter signal [4]: 1 ± 0.12
TCF/Wnt firefly luciferase reporter signal [5]: 1.01 ± 0.095

C/C(=C\C(=O)OCCCCCCCCC(=O)O)C[C@@H]1OC[C@H](C[C@@H]2O[C@H]2[C@@H](C)[C@H](C)O)[C@@H](O)[C@H]1O
cell viability [1]: 0.973 ± 0.052
cell viability [2]: 1 ± 0.025
cell viability [3]: 0.939 ± 0.017
TCF/Wnt firefly luciferase reporter signal [4]: 0.9545 ± 0.0021
TCF/Wnt firefly luciferase reporter signal [5]: 1.03 ± 0.028

OC(CCN1CCCCC1)(c1ccccc1)C1CC2C=CC1C2 (stereo not given)
cell viability [1]: 0.9145 ± 0.0021
cell viability [2]: 1.01 ± 0.12
cell viability [3]: 0.947 ± 0.052
TCF/Wnt firefly luciferase reporter signal [4]: 0.92 ± 0.23
TCF/Wnt firefly luciferase reporter signal [5]: 0.835 ± 0.028

C=C1c2cccc(O)c2C(=O)C2=C(O)[C@]3(O)C(=O)C(C(N)=O)=C(O)[C@@H](N(C)C)[C@@H]3[C@@H](O)[C@H]12
cell viability [1]: 0.968 ± 0.0014
cell viability [2]: 0.928 ± 0.13
cell viability [3]: 0.969 ± 0.073
TCF/Wnt firefly luciferase reporter signal [4]: 1.06 ± 0.26
TCF/Wnt firefly luciferase reporter signal [5]: 1.11 ± 0.064

NCCc1c[nH]cn1
cell viability [1]: 1.06 ± 0.028
cell viability [2]: 1.02 ± 0.021
cell viability [3]: 1.04 ± 0.062
TCF/Wnt firefly luciferase reporter signal [4]: 1.12
TCF/Wnt firefly luciferase reporter signal [5]: 1.06 ± 0.014

CCOC(=O)[C@H](CCc1ccccc1)N[C@@H](C)C(=O)N1[C@H](C(=O)O)C[C@H]2CCCC[C@@H]21
cell viability [1]: 0.923 ± 0.14
cell viability [2]: 1.02 ± 0.068
cell viability [3]: 0.98 ± 0.026
TCF/Wnt firefly luciferase reporter signal [4]: 0.912 ± 0.052
TCF/Wnt firefly luciferase reporter signal [5]: 0.974 ± 0.093

O=C1CN2Cc3c(ccc(Cl)c3Cl)N=C2N1
cell viability [1]: 1.05 ± 0.081
cell viability [2]: 1.04
cell viability [3]: 1 ± 0.011
TCF/Wnt firefly luciferase reporter signal [4]: 1.19 ± 0.092
TCF/Wnt firefly luciferase reporter signal [5]: 0.98 ± 0.13

C/C=C(\C)C(=O)[C@@H](C)/C=C(\C)[C@H]1O[C@@](O)([C@@](O)(CC)C(=O)N[C@@H]2C(=O)N3NCCC[C@@H]3C(=O)N(O)[C@@H](C)C(=O)N(C)[C@H](C)C(=O)N3NCCC[C@H]3C(=O)N[C@H]([C@H](C)O)C(=O)O[C@H]2C(C)C)CC[C@@H]1C
cell viability [1]: 0.983 ± 0.053
cell viability [2]: 1.01 ± 0.17
cell viability [3]: 1.08
TCF/Wnt firefly luciferase reporter signal [4]: 1.01 ± 0.065
TCF/Wnt firefly luciferase reporter signal [5]: 1.06 ± 0.035

COc1cc2nc(N3CCN(C(=O)c4ccco4)CC3)nc(N)c2cc1OC
cell viability [1]: 1.01 ± 0.097
cell viability [2]: 1.02 ± 0.036
cell viability [3]: 1.01 ± 0.018
TCF/Wnt firefly luciferase reporter signal [4]: 1.11 ± 0.014
TCF/Wnt firefly luciferase reporter signal [5]: 1.09 ± 0.028

COc1cc2ccc(=O)oc2c(OC)c1OC
cell viability [1]: 1.05 ± 0.075
cell viability [2]: 1.05 ± 0.064
cell viability [3]: 1.025 ± 0.0071
TCF/Wnt firefly luciferase reporter signal [4]: 0.993 ± 0.081
TCF/Wnt firefly luciferase reporter signal [5]: 0.931 ± 0.045

CC1NC(=O)CNC1=O (stereo not given) [cyclo(alanylglycyl)]
cell viability [1]: 0.883 ± 0.05
cell viability [2]: 0.918 ± 0.051
cell viability [3]: 0.925 ± 0.054
TCF/Wnt firefly luciferase reporter signal [4]: 0.947 ± 0.012
TCF/Wnt firefly luciferase reporter signal [5]: 1 ± 0.1

COc1cc(OC)c2ccc(=O)oc2c1
cell viability [1]: 1.08 ± 0.057
cell viability [2]: 0.999 ± 0.2
cell viability [3]: 1.07
TCF/Wnt firefly luciferase reporter signal [4]: 1.02 ± 0.084
TCF/Wnt firefly luciferase reporter signal [5]: 1.01 ± 0.071

O=C(O)c1cc(O)c2c(c1)[C@H]([C@H]1c3cc(C(=O)O)cc(O)c3C(=O)c3c(O[C@@H]4O[C@H](CO)[C@@H](O)[C@H](O)[C@H]4O)cccc31)c1cccc(O[C@@H]3O[C@H](CO)[C@@H](O)[C@H](O)[C@H]3O)c1C2=O
cell viability [1]: 0.943 ± 0.028
cell viability [2]: 0.967 ± 0.12
cell viability [3]: 1.01 ± 0.018
TCF/Wnt firefly luciferase reporter signal [4]: 1.08 ± 0.19
TCF/Wnt firefly luciferase reporter signal [5]: 1.01 ± 0.071

CCCCCCc1ccc(O)cc1O.Nc1c2ccccc2nc2ccccc12
cell viability [1]: 1.03 ± 0.056
cell viability [2]: 0.829 ± 0.0071
cell viability [3]: 1.1 ± 0.057
TCF/Wnt firefly luciferase reporter signal [4]: 1.98 ± 0.34
TCF/Wnt firefly luciferase reporter signal [5]: 0.848 ± 0.045

CC(=O)O[C@@H]1CC[C@@]2(C)C(C[C@@H](OC(C)=O)[C@@]3(C)C4=CC(=O)O[C@@H](c5ccoc5)[C@]4(C)CCC23)C1(C)C (stereo partly drawn) [3alpha-ACETOXYDIHYDRODEOXYGEDUNIN]
cell viability [1]: 1 ± 0.021
cell viability [2]: 1.04 ± 0.11
cell viability [3]: 0.956 ± 0.026
TCF/Wnt firefly luciferase reporter signal [4]: 1.25 ± 0.22
TCF/Wnt firefly luciferase reporter signal [5]: 1.11 ± 0.028

O=c1cc(-c2cc(O)c(O)c(O)c2)oc2cc(O)cc(O)c12
cell viability [1]: 1.02 ± 0.014
cell viability [2]: 1.06 ± 0.057
cell viability [3]: 0.943 ± 0.031
TCF/Wnt firefly luciferase reporter signal [4]: 1 ± 0.057
TCF/Wnt firefly luciferase reporter signal [5]: 0.952 ± 0.059
